# Measured values taken from PubChem BioAssay AID488969 (Vanderbilt High Throughput Screening Facility, 2010).
# Whole data set: some 110,000 compounds, median “z-score” near -0.1, cut for the highest 2% near 2. The full list was thinned out, with the highest values kept by preference. Active and inactive are the calls of the source.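 The calls were made as follows: active = z-score in the third read window above 3 or below -3; inactive = the rest.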
# Molecular target: Metabotropic glutamate receptor 8 (Rattus norvegicus) (UniProt P70579)
# Sequence (P70579 whole entry, looked up): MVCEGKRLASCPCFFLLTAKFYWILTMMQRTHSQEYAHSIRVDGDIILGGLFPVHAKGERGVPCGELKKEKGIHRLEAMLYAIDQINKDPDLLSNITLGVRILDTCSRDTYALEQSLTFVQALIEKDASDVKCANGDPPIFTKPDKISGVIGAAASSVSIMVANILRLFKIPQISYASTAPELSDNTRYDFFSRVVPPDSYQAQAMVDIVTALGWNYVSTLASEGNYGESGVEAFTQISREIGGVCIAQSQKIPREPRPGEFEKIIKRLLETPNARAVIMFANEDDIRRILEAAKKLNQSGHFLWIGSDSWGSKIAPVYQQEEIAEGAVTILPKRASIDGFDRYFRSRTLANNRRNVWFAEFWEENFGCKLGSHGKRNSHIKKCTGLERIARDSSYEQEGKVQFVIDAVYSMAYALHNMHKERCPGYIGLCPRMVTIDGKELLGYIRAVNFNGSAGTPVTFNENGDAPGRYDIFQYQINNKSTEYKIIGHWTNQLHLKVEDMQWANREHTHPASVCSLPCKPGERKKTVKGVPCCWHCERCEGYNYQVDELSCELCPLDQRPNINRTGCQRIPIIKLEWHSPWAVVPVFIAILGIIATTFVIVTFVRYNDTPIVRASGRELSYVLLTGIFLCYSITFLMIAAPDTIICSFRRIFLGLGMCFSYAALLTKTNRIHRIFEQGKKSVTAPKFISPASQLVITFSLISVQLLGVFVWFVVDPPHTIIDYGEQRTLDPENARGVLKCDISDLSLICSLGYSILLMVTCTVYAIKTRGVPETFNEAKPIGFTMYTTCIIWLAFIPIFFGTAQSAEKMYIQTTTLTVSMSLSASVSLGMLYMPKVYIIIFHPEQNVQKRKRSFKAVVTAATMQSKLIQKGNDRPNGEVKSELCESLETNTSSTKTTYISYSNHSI
# Assay: mGluR8 Gi/Go-coupled signaling modulation – cell-based, rat, thallium flux, HTS, primary screen (AID 488969)
# Details: HEK293 rat mGluR8, GIRK (G protein-gated inwardly rectifying potassium channel) thallium flux, FluoZin2; at 10 µM; stronger effect = higher value; submaximal glutamate (EC20) added with thallium
row,SMILES,z-score
1,C=CCn1c(SCc2c(C)noc2C)nc2sc3c(c2c1=O)CCCCC3,-0.236
2,O=C(Nc1ccc(S(=O)(=O)NCc2ccccc2)cc1)c1ccc(Br)o1,0.32
3,COC(=O)c1ccccc1NC(=S)NC(=O)COc1ccc(C)cc1,2.28
4,CCOC(=O)C1CCCN(C(=O)c2ccco2)C1 (stereo not given),0.661
5,CCN(CC)C(=O)C(=O)N/N=C/c1cccs1,-0.0972
6,CC(=O)Nc1nc(-c2cccs2)cs1,-0.281
7,COC(=O)C(C)C1Sc2ccccc2NC1=O (stereo not given),-0.34
8,CC(C)C1Cc2c(sc3c2c(=O)n(Cc2ccccc2)c2nncn32)CO1 (stereo not given),-3.44 (active)
9,CC1=NN(C(=S)Nc2ccccc2)C(c2ccccc2)C1 (stereo not given),0.129
10,CC(C)Sc1nc(C(F)(F)F)cc(=O)n1-c1ccccc1,0.426
11,O=c1c2c3c(sc2nc2n1CCCC2)CCCC3,-0.196
12,C/C(=N\NC(=S)Nc1ccc(F)cc1)C1CC1,-0.155
13,COc1ccc(C2c3ccc4ccccc4c3Oc3ncn(Cc4ccco4)c(=N)c32)cc1OC (stereo not given),0.46
14,Fc1ccccc1NC(=S)N/N=C/c1ccccc1Br,13.4 (active)
15,Cc1cc(OCc2nc(-c3cccs3)no2)cc(C)c1Cl,0.00195
16,CCCCCCc1cc2cc(C(=O)NC)c(=N)oc2cc1O,11.6 (active)
17,O=C(CCCSc1nc2ccccc2[nH]1)NCc1ccc(Cl)cc1,-0.328
18,O=C(CSc1ncn[nH]1)Nc1ccc([N+](=O)[O-])cc1Br,-0.12

row,SMILES,z-score
1,COc1ccc(CC(=O)O/N=C(\N)Cc2cccc3ccccc23)cc1OC,-0.317
2,O=C(NC(=S)NCC1COc2ccccc2O1)c1ccccc1 (stereo not given),6.58 (active)
3,CCn1c(COc2ccc(C)cc2)nnc1SCc1nc2ccccc2[nH]1,-0.0293
4,Cc1ccc(C(=O)N/C(=C/c2ccco2)C(=O)Nc2cccc(C)c2)cc1,-0.287
5,Cc1cc(C(=O)COc2ncnc3sccc23)c(C)n1C,2.04
6,O=C(Nc1ccc(Cl)cc1)NC1CCCCC1,0.269
7,CC(=O)N1CCN(CC(=O)Nc2ccc(Cl)c(S(=O)(=O)N(C)C)c2)CC1,-0.0302
8,O=C1NC(=S)/C(=C\c2ccc(-c3ccccc3Cl)o2)S1,3.83 (active)
9,CCCN(CCC)CCNC(=O)CS(=O)Cc1nc(-c2ccc(C)cc2)oc1C (stereo not given),1.19
10,O=C(c1ccccc1)c1ccc(OCC(O)CN2CCCCC2)cc1 (stereo not given),2.13
11,Cc1c(C(C)(C)C)c(C=S)n2ccccc12,-0.503
12,C/C(=N\NC(=O)CSc1nnc(C)s1)c1ccc(O)cc1,0.00192
13,Cn1c(=O)c2c(nc(SCC(=O)NCc3ccco3)n2C)n(C)c1=O,0.332
14,C=CCn1c(SCN2C(=O)c3ccccc3C2=O)nc2ccc(Cl)cc2c1=O,12.6 (active)
15,COc1ccc2cc(C(=O)OC(C)C)sc(=O)c2c1OC,-0.229
16,Cc1ccc(C(=O)N/N=C/c2ccc([N+](=O)[O-])s2)cc1,-0.176
17,C=CCn1c(N)c(C(=O)NCc2ccco2)sc1=S,0.688
